Consider 83 compounds from PubChem BioAssay AID1745857 (National Center for Advancing Translational Sciences (NCATS), 2022).

Hit rate of the full screen: of about 120,000 compounds, about 370 (0.31%) were called active. Inconclusive results (about 4%) are left out. The list comes from a sample in which actives are over-represented; it also holds similar structures and randomly drawn compounds. A number with no mark means an inactive call. The call rests on the fitted dose curve.
On the % scale 0 is the no-effect control and ±100 the full control effect; potency means the concentration at half of the fitted maximal effect.

The nature of this assay: Primary qHTS Assay for Foot and Mouth Disease Virus Antivirals against NCGC Sytravon and CBC Compound Libraries: Renilla Luciferase Signal. Further: nearly all actives have a fitted effect of over 55% in size. The note with it: FMDV replicon cells; series mostly up to 57.5 µM; activity change, negative = inhibition: at the top concentration. A general note: qHTS replaces the single test concentration by a dilution series.
On to `O=C(Nc1ccc2oc(-c3cccc(Br)c3)nc2c1)c1cccs1`, for which the “activity change, negative = inhibition” value was -3.52%.
Turning to `Cn1nc(CC(=O)Nc2cccc(Cl)c2)c2ccccc2c1=O`, the Potency was 7.94 µM (active).
Consider `O=C(NCc1cccs1)C1CCN(c2nccn3nc(-c4ccccc4)cc23)CC1`, for which the “activity change, negative = inhibition” value is 11.8%.
Regarding `C=C(C)CN1CCN(CCO)CC1`, the “activity change, negative = inhibition” value was 4.64%.
Take `CC(C)Cn1c(=O)c2ccccc2n2c(SCC(=O)Nc3ccc(F)cc3F)nnc12`: the “activity change, negative = inhibition” value was -5.31%.
As to `O=C(Cc1ccccc1Cl)N1CCN(c2ncnc3nc[nH]c23)CC1`, the “activity change, negative = inhibition” value was -1.31%.
As for `Cc1ccc(CNC(=O)c2scnc2C)cn1`, the “activity change, negative = inhibition” value was -3.48%.
For the compound `CCOc1ccc(NC(C)=O)cc1S(=O)(=O)Nc1ccccc1-c1nnc2n1CCCCC2`, the “activity change, negative = inhibition” value is -1.33%.
The same measure, in the same setting: the figure for `COc1cccc(CNC(=O)N2CCN(Cc3ccc(Br)s3)CC2)c1` is -16.2%; for `N#Cc1ccc(-c2ccc(OCc3ccccc3C#N)cc2)cc1` it is 16.3%.
As for `CNC/C=C/COc1ccc(C)c(C)c1`, the “activity change, negative = inhibition” value was -19.2%.
On to `CC(CCN1CCC(C(O)(c2ccccc2)c2ccccc2)CC1)Oc1ccc([N+](=O)[O-])cc1Cl` (stereo not drawn), for which the “activity change, negative = inhibition” value is 2.69%.
`CCNc1c(NS(=O)(=O)c2ccc3c(c2)oc(=O)n3C)c(=O)oc2ccccc12`: the “activity change, negative = inhibition” value is 0.612%.
For `CCc1cccc(-n2nnc(-c3nsc(NC(=O)c4ccc(C)cc4)n3)c2C)c1`, the “activity change, negative = inhibition” value is -4.67%.
Turning to `COc1ccc(-c2csc3c2NC(=O)CC3c2ccc(OCC(N)=O)c(OC)c2)cc1` (stereo not drawn), the Potency is 2.82 µM (active).
As for `Oc1c(Cl)cc(Cl)c(Cl)c1Cc1c(O)c(Cl)cc(Cl)c1Cl`, the Potency is 10 µM (active).
Regarding `CCCCCCCCc1ccc(-c2ccc(CC)cc2)nc1`, the activity change, negative = inhibition was -6.84% [at 1.06 µM].
Take `CCOc1ccc(NC(=O)CCc2ncc(-c3ccccc3F)o2)cc1`: the “activity change, negative = inhibition” value is -13.1%.
Turning to `Cc1ccnc(NC(=O)CCc2ncc(-c3ccc(F)cc3F)o2)c1`, the “activity change, negative = inhibition” value is -6.64%.
As to `Cc1cnc(NC(=O)c2nc(C)n(-c3ccc(F)cc3)n2)s1`, the “activity change, negative = inhibition” value was 0.0004%.
For the compound `COCCn1c(C)cc(C(=O)CSc2nnc(-c3ccccc3OC)n2-c2ccc(Cl)cc2)c1C`, the activity change, negative = inhibition is -11.3% [at 1.06 µM].
Take `COC(=O)c1cc(NC(=O)CSc2nnc(Cc3ccc(OC)cc3)n2C)ccc1Cl`: the “activity change, negative = inhibition” value was 5.38%.
`CCC(Nc1ccc2oc(C)nc2c1)C(=O)Nc1ccc(F)cc1` (stereo not drawn): the “activity change, negative = inhibition” value is 39.3%.
On to `COC(=O)c1ccc(C2C(c3ccccc3)=C(O)C(=O)N2c2ccc(Cl)cc2)cc1` (stereo not drawn), for which the “activity change, negative = inhibition” value was 16.2%.
On the same count and under the same terms, the figure for `Cc1ccccc1NS(=O)(=O)c1ccc(C(=O)N(C)CC(=O)Nc2cccc3ccccc23)cc1` is -9.38%; for `CCOC(=O)C1=C(CNCc2ccc(C)cc2)NC(=O)NC1c1ccc(Cl)cc1` (stereo not drawn) it is -10.7%.
Turning to `Cc1ccc(C)c(N2CCN(C(=O)C3CCC(CNS(=O)(=O)c4cccs4)CC3)CC2)c1` (stereo not drawn), the Potency was 31.6 µM (active).
For the compound `Cc1[nH]c2ccccc2c1C(C(=O)O)N1CCN(Cc2ccccn2)CC1` (stereo not drawn), the “activity change, negative = inhibition” value was -14.3%.
Take `Cc1sc2nc(SCc3ccc(Cl)cc3)n(CCCN3CCOCC3)c(=O)c2c1C`: the “activity change, negative = inhibition” value was -13%.
In the case of `COC(=O)CN1CCCC1c1ccsc1` (stereo not drawn), the “activity change, negative = inhibition” value was 1.39%.
Consider `COc1ccc(-n2nnc(-c3nsc(NC(=O)c4ccc(C)c(C)c4)n3)c2C)cc1Cl`, for which the “activity change, negative = inhibition” value is 20.9%.
In the case of `COc1cc(CNC(=O)C(C)Oc2ccccc2)ccn1` (stereo not drawn), the “activity change, negative = inhibition” value was -11.8%.
As to `Cc1ccc2c(Cn3nnc(-c4ccc(F)cc4)n3)cc(=O)oc2c1`, the “activity change, negative = inhibition” value was -2.97%.
As for `Cc1c(-c2nsc(NC(=O)c3cccc(Cl)c3)n2)nnn1-c1ccccc1C(F)(F)F`, the Potency was 12.6 µM (active).
For `CCOc1ccc(-c2noc(-c3nnn(-c4ccc(C(C)C)cc4)c3N)n2)cc1`, the “activity change, negative = inhibition” value is 13.1%.
Same read-out and setting: to `CSCCCNC(=S)NNC(N)=O` belongs 8.02%; to `CC(C)c1ccc2oc(=O)cc(CN3CCN(Cc4ccccc4)CC3)c2c1`, -10.3%; to `CN(Cc1ccc2c(c1)OCCO2)CC(O)COc1ccccc1C(C)(C)C` (stereo not drawn), -3.65%.
As to `CC(=O)Oc1ccc2c(C)c(-c3ccccc3)c(=O)oc2c1`, the “activity change, negative = inhibition” value is 6.01%.
The same measure, in the same setting: to `CCCNC(=O)c1ccc(NC(=O)CCc2ccccc2)cc1` belongs -4.2%; to `CCCCNC(=O)c1cccc(N)c1`, 1.32%.
In the case of `CC1CCc2sc(N)c(C#N)c2C1` (stereo not drawn), the “activity change, negative = inhibition” value was 6.46%.
Regarding `COc1ccc(Cl)cc1NC(=O)COC(=O)c1nn(C)c(=O)c2ccccc12`, the “activity change, negative = inhibition” value is -3.84%.
For the compound `Nc1nccnc1C(=O)NCCc1ccc(F)cc1`, the “activity change, negative = inhibition” value was 9.21%.
Take `Cc1nc(-c2ccc(F)cc2)sc1C(=O)N[C@H](C(=O)O)C(C)C`: the “activity change, negative = inhibition” value was 23.8%.
For the compound `Cc1ccccc1Nc1nc(-c2ccc([N+](=O)[O-])cc2)nc2ccccc12`, the “activity change, negative = inhibition” value is -13.7%.
As for `COc1ccccc1N1CCN(C(CNC(=O)C(=O)NCc2ccc(C)cc2)c2cccnc2)CC1` (stereo not drawn), the Potency is 7.08 µM (active).
On to `COc1ccc(OC)c(C2c3c(n[nH]c3C)Nc3[nH]c(=O)[nH]c(=O)c32)c1` (stereo not drawn), for which the “activity change, negative = inhibition” value was 11.2%.
In the case of `Fc1ccc(Oc2ccc(CNc3ncccn3)cn2)cc1`, the “activity change, negative = inhibition” value is 7.32%.
On the same count and under the same terms, to `CC(=O)Nc1ccc(NC(=O)COC(=O)c2oc3ccccc3c2C)cc1` belongs -5.44%.
As to `Cc1csc(/C(C#N)=C\NC2CC(C)(C)NC(C)(C)C2)n1`, the “activity change, negative = inhibition” value was -1.6%.
On to `CC(Sc1ccc2c(c1)OCCCO2)C(=O)O` (stereo not drawn), for which the “activity change, negative = inhibition” value is -2.29%.
With `COc1ccc(-c2c(C)c3ccc(OS(C)(=O)=O)cc3oc2=O)cc1`, the Potency is 15.8 µM (active).
For the compound `O=C(NCc1ccc2c(c1)CCN2C(=O)c1ccccc1)Nc1cc(F)ccc1F`, the Potency was 8.91 µM (active).
For the compound `CCc1ccc(/C=C/C(=O)c2cc3ccccc3oc2=O)cc1`, the “activity change, negative = inhibition” value is 47.5%.
In the case of `COC(=O)C(N)Cc1ccc2ccccc2c1` (stereo not drawn), the activity change, negative = inhibition is -8.69% [at 1.06 µM].
The same measure, in the same setting: the figure for `COc1cc(CNC(=O)Cc2ccc(OC)c(OC)c2)ccn1` is 4.31%.
Same read-out and setting: to `NCCOc1ccc(C(F)(F)F)cc1` belongs 6.43%.
On to `COc1ccc(CNc2oc(-c3ccc(C)cc3)nc2C#N)cc1`, for which the “activity change, negative = inhibition” value was 0%.
Turning to `CCCN(CC(=O)Nc1cccc(C(=O)NC2CC2)c1)Cc1nnc(-c2cccs2)o1`, the “activity change, negative = inhibition” value was 69.5%.
For `Cc1[nH]n(-c2nc(-c3ccccc3)cs2)c(=O)c1CC(=O)Nc1cccc(Cl)c1`, the “activity change, negative = inhibition” value is -4.92%.
On the same count and under the same terms, to `CC(=O)Nc1ccc2oc(-c3cncc(Br)c3)nc2c1` belongs 19.3%; to `Cc1cccc(NC(=O)CSc2ncnc3ccccc23)c1`, -11.7%; to `Cc1ccc(S(C)(=O)=O)cc1NCc1ccccc1F`, 24.3%.
As to `O=C(Nc1cccc(-c2nc3cc(Cl)ccc3o2)c1)c1ccccc1`, the “activity change, negative = inhibition” value is -1.17%.
In the case of `O=C(COc1ccc2c(c1)CCC2)OCC(=O)c1ccc2c(c1)OCCO2`, the “activity change, negative = inhibition” value was 5.29%.
On to `COCCCn1c(C)cc(C(=O)CSc2ncnc3ccccc23)c1C`, for which the Potency is 1.41 µM (active).
As to `COc1ccc(-c2c(C)c3ccc(O)c(C)c3oc2=O)cc1`, the “activity change, negative = inhibition” value was 8.34%.
As for `CCOC(=O)c1c(S(=O)(=O)Nc2cc(Cl)c(OC)cc2OC)c(C)n(C)c1C`, the “activity change, negative = inhibition” value is 40.2%.
On the same count and under the same terms, to `C#CC[N+]1(C)C(C)CCCC1C` (stereo not drawn) belongs -0.993%.
As for `CC(C)(C)C(=O)NCCCC(=O)NCCc1ccccc1`, the “activity change, negative = inhibition” value is 3.52%.
The same measure, in the same setting: the figure for `COc1ccc(NC(=O)COC(=O)c2nn(C)c(=O)c3ccccc23)cc1Cl` is -4.42%; for `COc1ccc(OC)c(CCNC(=O)CSCc2cnn(-c3ccccc3)c2-n2cccc2)c1` it is -0.795%.
Same read-out and setting: to `CCc1cc(C(=O)N2CCN(c3ccccc3OC)CC2)no1` belongs 4.97%; to `CC(C)OCc1ccccc1CNC(=O)c1nccnc1N`, 27.4%; to `FC(F)(F)c1ccccc1C(c1ccccc1)N1CCCNCC1` (stereo not drawn), -10.5%.
As for `O=C(Nc1ccccc1)C1=C(Nc2ccc(F)cc2F)c2ccccc2S1(=O)=O`, the “activity change, negative = inhibition” value is 34.2%.
The same measure, in the same setting: to `CCC(Sc1nc2ncccc2[nH]1)C(=O)Nc1ccc(C)c(Cl)c1` (stereo not drawn) belongs 13.8%; to `Cc1cc2oc(=O)cc(CN3CCN(c4ccccc4)CC3)c2cc1O`, 2.61%.
With `COc1ccc(OC)c(CNC(=O)c2scnc2C)c1`, the “activity change, negative = inhibition” value was -15.6%.
With `CN(C)CCNC(C(=O)O)c1c[nH]c2cc(F)ccc12` (stereo not drawn), the “activity change, negative = inhibition” value is 3.52%.
With `O=C(O)c1ccc2c(c1)N(Cc1ccc(F)cc1)C(=O)c1ccccc1S2=O` (stereo not drawn), the Potency is 8.91 µM (active).
Consider `COc1ccc(-c2c(C)oc3cc(OC)ccc3c2=O)cc1`, for which the “activity change, negative = inhibition” value was 13.8%.
